# Experimental data from PubChem BioAssay (NCI).
# The panel holds about 83,000 compounds, 20% with a hit somewhere; the sample as a whole holds those more often.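 Compound tested at a single concentration for 48 hours in 96-well plates; a percent growth value below 10 was scored as active.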 Activity calls are given as the source filed them.
# Tested on: OVCAR-8 ovarian
# Test: NCI-60 one-dose screen, 48 h (100 = growth as untreated, 0 = no growth, -100 = all killed)
# Conditions: 10 µM
row,SMILES,growth
1,CC1(C)CNC(=O)N1,99.8% (inactive)
2,Nc1ccn([C@@H]2O[C@H](COP(=O)(O)O[C@@H]3C[C@H](n4cc(F)c(=O)[nH]c4=O)O[C@@H]3COP(=O)(O)O[C@@H]3C[C@H](n4cc(F)c(=O)[nH]c4=O)O[C@@H]3COP(=O)(O)O[C@@H]3C[C@H](n4cc(F)c(=O)[nH]c4=O)O[C@@H]3COP(=O)(O)O[C@@H]3C[C@H](n4cc(F)c(=O)[nH]c4=O)O[C@@H]3COP(=O)(O)O[C@@H]3C[C@H](n4cc(F)c(=O)[nH]c4=O)O[C@@H]3COP(=O)(O)O[C@@H]3C[C@H](n4cc(F)c(=O)[nH]c4=O)O[C@@H]3COP(=O)(O)O[C@@H]3C[C@H](n4cc(F)c(=O)[nH]c4=O)O[C@@H]3COP(=O)(O)O[C@@H]3C[C@H](n4cc(F)c(=O)[nH]c4=O)O[C@@H]3COP(=O)(O)O[C@@H]3C[C@H](n4cc(F)c(=O)[nH]c4=O)O[C@@H]3COP(=O)(O)O[C@@H]3C[C@H](n4cc(F)c(=O)[nH]c4=O)O[C@@H]3COP(=O)(O)OCCOCCOCCOCCOCCOCCO)[C@H](O)C2O)c(=O)n1 (stereo partly drawn),40.7% (inactive)
3,CCCCN(CCCC)c1ccc(C(=NC(C)CCCN(CC)CC)c2ccc(N(C)C)cc2)cc1 (stereo not drawn),-49% (active)
4,Cc1nc2cc(-n3c(-c4ccc(F)cc4)nc4ccccc4c3=O)ccc2n1Cc1ccccc1,13% (inactive)
5,CN(C)Cc1cccs1,97% (inactive)
6,CCCCCCCCCCCCc1ccc(C(=O)/C=C/C(=O)O)cc1,67.1% (inactive)
7,Nc1nsc(C(=O)c2ccc(O)cc2)n1,91.1% (inactive)
8,O=C(CSc1nnc(-c2ccc(Cl)cc2)o1)c1ccccc1,96.2% (inactive)
9,NC1CCC(Nc2nc(NCc3ccc(-c4cccs4)nc3)c3ncn(C4CCCC4)c3n2)CC1 (stereo not drawn),12.2% (inactive)
10,CCCCOCC(=O)NC(NP(=O)(N(C)C)N(C)C)C(Cl)(Cl)Cl (stereo not drawn),62.8% (inactive)
11,CCOc1ccc(-n2cc(-c3ccc(N(C)C)cc3)[n+]3c2CCCCC3)cc1,12.2% (inactive)
12,CCC1(C)OC(=O)NC1=O (stereo not drawn),105% (inactive)
13,CC(=O)Nc1ccc(Sc2ccc(NC(C)=O)cc2)cc1,94.7% (inactive)
14,O=C1CC[C@@H](C(=O)N[C@H]2CSSC[C@@H](C(=O)NCCc3ccccc3)NC(=O)[C@H](Cc3ccccc3)NC(=O)[C@@H]3CCCN3C(=O)[C@@H]3CCCN3C2=O)N1,104% (inactive)
15,O=C1CC(c2cccc(-c3cccnc3)c2)=Nc2ccc(Br)cc2N1,17.2% (inactive)
16,Clc1cc(Cl)c(OCCCCCCN2CCNCC2)c(Cl)c1,76% (inactive)
17,CCCCCC(CCC)COC(=O)c1ccc(OC)cc1 (stereo not drawn),96.5% (inactive)
18,O=c1oc2cc(OS(=O)(=O)C3CC3)ccc2c2c1CCCCCC2,82.6% (inactive)
19,C=C1C(=O)O[C@H]2[C@H]1CC/C(COC(=O)OCCCCCOC(=O)OC/C1=C/CC[C@@]3(C)O[C@H]3[C@H]3OC(=O)C(=C)[C@@H]3CC1)=C\CC[C@@]1(C)O[C@@H]21,-4.61% (active)

row,SMILES,growth
1,CCOC(=O)c1c(Cl)c2c(n1Cc1cccc(OC)c1)-c1oncc1CC2,37.4% (inactive)
2,COc1cc2nc(Sc3sc(N)nc3C)n(-c3ccc(Oc4ccccc4)cc3)c(=O)c2cc1OC,85% (inactive)
3,CCCCCCCCCCN=C(c1ccc(N(C)C)cc1)c1ccc(N(C)C)cc1,30.9% (inactive)
4,Cc1cccc2c(Nc3ccc(NS(C)(=O)=O)cc3)c3ccc([N+](=O)[O-])cc3nc12,2.24% (active)
5,C[C@H](NC(=O)[C@@H]1CSSC[C@@H](NC(=O)Cc2nc3ccccc3cc2O)C(=O)NCC(=O)N1C)c1ccccc1,95.2% (inactive)
6,O=C(Nc1ccc(CN2CCOCC2)cc1)c1ccc(-c2cc(Cl)ccc2Cl)o1,36% (inactive)
7,COc1c(-c2c3sc(=O)[nH]c3nc3c2c(=O)[nH]n3C(C)C)cc2c(c1OC)OCO2,98.8% (inactive)
8,COc1ccc(-c2nnc(SCC(=O)c3ccccc3)o2)cc1,109% (inactive)
9,S=c1c2ncccc2c(-c2ccccn2)nn1Cc1ccccn1,106% (inactive)
10,COc1cc(C2C=C(c3ccc(Cl)c(Cl)c3)N=C3SC(C)=CN32)cc(OC)c1OC (stereo not drawn),73.1% (inactive)
11,O=C(NCCc1nccs1)c1cnc2c(S)cccc2c1,29.3% (inactive)
12,N#Cc1c(-c2ccccc2)nc(SCC(=O)N2CCOCC2)[nH]c1=O,99.3% (inactive)
13,CCCCCCN=C(N)CCCCCCCCCCC(N)=NCCCCCC,21.8% (inactive)
14,CNC(=O)c1cc(Oc2ccc(NC(=O)Nc3ccc(Cl)c(C(C)(C)C)c3)c(F)c2)ccn1,44.9% (inactive)
15,CN(C)c1ccc2c(c1)OC(N)=C(C#N)C2c1ccc2c(c1)CCO2 (stereo not drawn),24.1% (inactive)
16,CCc1c(C(=O)NCc2c(O)ccc3cccc(O)c23)[nH]c(C)c1C(C)=O,38.4% (inactive)
17,CC(=O)c1ccc(NCn2nc(-c3ccc(Cl)cc3)oc2=S)cc1,105% (inactive)
18,COC(=O)c1cnc2c(c1)Oc1ccc(Cl)cc1-c1cc(C)nn1-2,96% (inactive)
19,Clc1cc(Cl)c(Cl)c(-c2nc(-c3cccnc3)cs2)c1,78.8% (inactive)
